Results taken from the supplement of paper PMC6555819.

Assays:
Test in all cases: PBM binding z-score (relative to random genomic background probes); higher = stronger binding; sequences stand for … in GC…GCGATTGACAGCGTAGAATGAAGG
[1] = tested on: FXR:RXRa (NR concentration 270 nM, RXRa partner concentration 90 nM)
Outline: (§1)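 Binding buffer was PBS pH 7.4 with 2% milk, 0.02% Triton X-100, 1 mM DTT, 0.2 mg/mL BSA and 0.4 mg/ml salmon testes DNA. In it, ligand-free nuclear receptor dimers were incubated 1 h on custom Agilent 4×180K protein-binding microarrays carrying double-stranded probes. Antibodies against each partner (one per run) detected binding, and z-scores were calculated against random background probes after regression normalization of scanned fluorescence.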

[2] = tested on: LXRa:RXRa (NR concentration 270 nM, RXRa partner concentration 90 nM)
Outline: as §1

[3] = tested on: LXRa homodimer (NR concentration 270 nM)
Outline: as §1

[4] = tested on: LXRb:RXRa (NR concentration 270 nM, RXRa partner concentration 90 nM)
Outline: as §1

[5] = tested on: LXRb homodimer (NR concentration 270 nM)
Outline: as §1

[6] = tested on: PPARa:RXRa (NR concentration 270 nM, RXRa partner concentration 90 nM)
Outline: as §1

[7] = tested on: PPARg:RXRa (NR concentration 180 nM, RXRa partner concentration 90 nM)
Outline: as §1

[8] = tested on: PPARg:RXRa 270nM:90nM, anti-RXR (NR concentration 270 nM, RXRa partner concentration 90 nM)
Outline: as §1

[9] = tested on: PPARg:RXRa 30nM:10nM, anti-RXR (NR concentration 30 nM, RXRa partner concentration 10 nM)
Outline: as §1

[10] = tested on: PPARg:RXRa 90nM:30nM, anti-RXR (NR concentration 90 nM, RXRa partner concentration 30 nM)
Outline: as §1

Sequence	PBM binding z-score [1]	PBM binding z-score [2]	PBM binding z-score [3]	PBM binding z-score [4]	PBM binding z-score [5]	PBM binding z-score [6]	PBM binding z-score [7]	PBM binding z-score [8]	PBM binding z-score [9]	PBM binding z-score [10]
GATACAGGGTCGAGGCCAGAGTACGCGTATTGAT	0.882	0.531	-0.581	0.3	-1.21	1.99	1.21	0.874	0.198	0.515
CGAACTAGGTCATTGACAGGCCAGTGAATAGTAA	4.02	2.69	-0.0414	1.9	-0.365	4.67	7.02	6.4	3.9	5.91
CCGACTGGGGCGGAAAGGTTACCATACCATCCGG	0.516	0.85	0.0346	1.23	-0.589	2.08	1.41	2.7	0.707	1.99
TAGCCTAGGTCATGGGCCAGAATACCACGCGAAC	4.31	3.48	0.271	2.33	-0.281	4.2	3.64	3.63	0.806	2.68
CGTCCAATGTCAAAGGTCAGTGAAGAGATGACGG	4.62	4.48	1.56	3.64	0.773	5.18	6.67	6.88	4.57	6.96
CCTACTGGGCCAGGGTCATTGATCAGTCAAAGCA	2.51	2.16	0.0124	2.58	-1.02	4.14	3.23	3.68	0.898	2.87
TCTCGGAGGACACGCAAGGTCAGAGCTCGACATC	1.49	2.26	1.31	1.58	-0.475	2.1	0.475	1.39	2.16	1.64
TGAACGAGGTTAAAGATCAGGGAACGTGGCGTCG	2.87	2.22	-0.236	1.57	-0.0519	4.05	5.17	5.68	4.28	6
CCTCGGAGGCCAACAGGAGGTCAGAGCTGCCAGA	1.54	2.49	1.48	1.58	-0.663	2.29	0.0544	0.339	-0.921	-0.26
CGAACTAGGTCAAGGACAGAGAATCTCCGCACGC	3.32	1.95	-0.0711	1.25	-0.37	4.47	7.55	6.28	3.62	5.63
GCTTACGGGTCAAAGGTTATATCATGAATAGAAT	7.77	6.12	1.25	5.78	1.03	6.94	11.4	9.51	10.9	11.1
ACTTTTAGTTGAGACGAGGGCAACCGATAGGTTG	0.762	0.517	-0.32	0.176	0.689	0.546	0.448	0.362	0.289	0.332
TCTAGTAGTTGATTAGGGCAACCGAAACAGCGGA	0.323	0.0277	-0.246	0.0544	-0.448	0.658	0.17	1.41	2.74	2.06
TCGAGTAGGTTAGGAGCATTCAGAATGGCGTCGA	-0.126	-0.0909	-0.756	-0.438	-1.39	0.24	0.0725	0.668	0.928	0.741
ACTCGCAGGACAAAGGTCAGAGCTACGCCAGTGA	3.77	4.15	1.13	3.23	0.178	4.75	7.12	6.87	5.49	6.99
TCTATTAGTAGAAGGGCAACCGACGAGTCCGTTT	0.288	0.212	0.0189	0.17	-0.103	0.688	0.23	1.93	3.29	2.44
CCTAGCAGGCCCATCTGGGTCACTCAAGGCTTGA	0.338	0.486	-0.426	0.484	-1.16	1.7	0.158	0.743	-0.909	-0.217
CAAACTAGGTAACCGGAAGGTCAAAGTCCGCATG	4.07	3.94	3.88	3.43	0.672	4.48	4.83	4.98	2.22	4.2
ACAGACAGGTGAGTGACGGTAACTCAGCTGGACG	-0.187	-0.0958	-0.572	-0.393	-0.746	-0.129	0.633	0.0382	-0.358	-0.388
CAAACTAGGTCGCAGAGGTCAAAGTCCGTGCGTA	5.75	6.03	5.84	5.36	1.26	5.7	7.46	6.53	4.01	6.06
CTGGAAAGGTCGTGCTCAGGTGAGTATACCAAAC	5.25	3.35	-0.219	2.7	-0.505	4.7	2.63	3.81	1.04	2.24
TAGCCTAGGTCATGAGGGCCAGTATAGTGTCGGC	3.91	3.07	0.189	1.73	-0.262	3.69	2.94	2.69	0.483	1.94
AAAGACAGGTGATGAAGGTAACTCAGGCTATCAT	-0.191	-0.0472	0.0332	0.0714	-0.0721	0.593	0.785	0.567	0.567	0.473
CCTACTGGGCCACGAAAGGTCATTGAATCAGTGA	3.69	5.1	4.09	4.26	0.492	4.68	4.56	5.1	2.28	4.03

Sequence	PBM binding z-score [1]	PBM binding z-score [2]	PBM binding z-score [3]	PBM binding z-score [4]	PBM binding z-score [5]	PBM binding z-score [6]	PBM binding z-score [7]	PBM binding z-score [8]	PBM binding z-score [9]	PBM binding z-score [10]
GCGACTGGGTCATCAGCAGGTTACCATAACTTAA	2.66	1.93	-0.34	2.04	-1.03	4.06	5.18	4.73	1.52	3.88
CGATCTAGGTCAAGGACAGTGAATCTCCGCACGC	3.25	2.07	0.0913	1.3	-0.135	4.43	7.27	5.87	3.68	5.55
TCCTATAGGTAATACAGGTGAAAGTCGGCATCTA	0.774	0.986	-0.00145	0.839	0.103	1.84	0.918	1.91	3.2	2.41
CCTCGGAGGACAACAGGAGGTCAGAGTTGCCAGA	1.11	2.05	2.59	1.57	-0.486	2.02	0.634	0.674	-0.404	0.264
CCTACTAGGCCAAAGGTCATTGATTCCAATGCTC	5.07	5.49	4.69	5.36	1.48	6.66	12.3	10.5	11.4	11.8
TAACCTAGGTCATTGGGCCAGTATAGTACGCATC	5.13	4.92	2.81	3.43	0.934	4.54	4.87	4.88	1.89	3.88
ACAGACAGGTCATGAAGGTAACTCAGGCTATCAT	5.65	4.39	0.927	3.31	0.862	4.77	3.76	3.6	1.23	2.19
TAGCCTAGGTCATTCAGGGACCAGTATAGAAAGC	4.75	3.39	0.547	2.25	0.504	3.62	2.01	2.24	0.478	1.37
ATCGAAAGGTCGAAGATGAGTATACCCACCCGAA	3.83	3.21	0.43	2.41	0.732	4	2.52	2.37	1.04	1.8
GCTATTAGTTGAGAGGGCAACCGAATGATTCTCG	0.249	0.428	0.355	0.434	-0.23	1.38	1.03	2.25	0.553	1.53
TCTTGTAGATTAGCAGGTTAAGAAAGCTGGCCAA	0.383	0.641	0.135	0.57	-0.424	0.897	-0.494	1.4	2.55	2.07
CGAACTAGGTCATTGACAGGACAGTGTATAGTAA	4.45	3.09	0.874	2.13	0.106	4.79	7.66	6.32	3.42	5.88
ATCTCTAGGTAACCAAGTTCAGTGTATGCCGAAC	0.4	0.852	0.996	0.524	0.803	1.06	0.577	0.99	0.331	0.721
CCTACTGGGCCAAGAAGGTCATTGATGCCGATAA	1.94	2.35	0.897	2.47	-0.675	3.5	2.17	2.94	0.664	1.87
CCAGACATGTGAAAGGTAACTCAGTCTGGTACGC	-0.293	-0.0217	0.0919	0.07	0.186	1.02	1.63	2.44	0.62	2.1
TTACCAAGGTGAAAGGTCGATGATGCACGCCTTG	3.03	2.42	-0.187	2.14	-0.613	4.95	8.4	7.54	6.44	7.87
CCAACTAGGTCAAGAGGTCAAAGTCCGCTTCCCG	6.96	6.55	6.26	5.47	1.76	6.42	9.41	7.99	6.27	8.1
CCTACTGGGCCATTCAGAGGTCCTTGATCATATG	-0.359	-0.572	-0.215	-0.597	-0.529	0.27	0.118	0.194	-0.728	-0.16
AATACAGGGTCACTAGGCCATAGTAGGTACGAAT	5.83	4.98	1.02	4	0.913	6.01	8.68	6.76	3.65	5.88
AGAATGAGGTTATTAAGATCTGGGAATTGCGGTC	1.76	1.89	0.216	1.26	-0.139	2.79	0.924	1.47	0.36	0.922
TCGAGTAGGTTAGGGGCATTCCGAATGGCGTCGA	0.369	0.403	-0.233	0.645	-0.872	1.25	0.541	2.27	1.24	1.64
TCTAGGAGGACACGAAAGGTCAGAGCTCGACATC	3.28	3.77	3.29	3.49	-0.113	3.91	1.98	3.19	2.99	2.51
CCTTACGGGTCACGAGGTTATAGAACGACGAGCG	6.7	4.58	0.451	4.12	-0.0451	6.16	7.18	6.91	3.33	5.23
TAGCCTCGGTCATGGGCCAGTATACCACGCGAAC	0.333	0.687	0.0533	-0.073	-0.572	0.143	0.374	0.188	-0.674	-0.0831
